Test results: article PMC7819943, “Rice protein-binding microarrays: a tool to detect cis-acting elements near promoter regions in rice”
Whole data set: some 35,000 sequences, median “fluorescence intensity (a.u.)” near 10,000, cut for the highest 2% near 52,000. What follows is part of a selection rich in the highest values, with near analogues and random picks from the rest.

Each sequence was assayed against T1, OsWOX13 (Oryza sativa, UniProt Q5QMM3 1-267) (assay: protein-binding microarray (RPBM); PBS, 2% BSA, 51.3 ng/ul salmon testes DNA, 50 uM zinc acetate, 200 nM TF, 25 C, 1 h; high values mean tight binding). Settings: protein: recombinant; tags: N-terminal polyhistidine and DsRed monomer fusion (pET32a); label: CyDye5-dUTP incorporated in the synthesized complementary strand; 3' TTTTT single-stranded linker to array surface; dsDNA, one strand shown.
T1 sequence: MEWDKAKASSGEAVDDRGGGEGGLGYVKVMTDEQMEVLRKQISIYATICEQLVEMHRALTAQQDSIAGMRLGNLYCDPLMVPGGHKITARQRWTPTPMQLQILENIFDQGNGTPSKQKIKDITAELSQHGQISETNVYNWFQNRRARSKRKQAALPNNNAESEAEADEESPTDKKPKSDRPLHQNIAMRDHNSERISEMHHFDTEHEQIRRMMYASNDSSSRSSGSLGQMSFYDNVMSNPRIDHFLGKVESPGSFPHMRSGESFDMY
Method in brief: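 Ni–NTA purification followed expression in E. coli BL21-CodonPlus of transcription factors fused N-terminally to a polyhistidine tag and DsRed. At 200 nM in PBS with 2% BSA, salmon testes DNA and 50 µM zinc acetate, the protein was incubated for 1 h at 25 °C with a custom Agilent array that had been primer-extended with Cy5-dUTP and blocked with 2% BSA. After washing, the array was read on an Axon 4000B scanner. The binding signal is per-feature fluorescence intensity in arbitrary units.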
With “ATTAATTAGCTGCCCGCAGACAAGACCCGTGACTTTGGCCCGGAGTCACCTAGTGCAG” the binding signal was 23800 fluorescence intensity (a.u.).
In the case of “TACTATTAATCAATCACATATAATTAACAATTAGTGTGATCGGAGTCACCTAGTGCAG”, the binding signal is reported as 41200 fluorescence intensity (a.u.).
With “AATTAACATCAATAACAAAGTGTTGTACTGTAATCATCTTCGGAGTCACCTAGTGCAG” the binding signal was 4050 fluorescence intensity (a.u.).
For “GGTTAATCAATCAATCAGTTAATTACACAATTACTCACATCGGAGTCACCTAGTGCAG”, the binding signal was 57300 fluorescence intensity (a.u.).
For “GCTTAATTAACAATCAACATAACTACTAACTAGTGTTGTTCGGAGTCACCTAGTGCAG”, the binding signal was 57300 fluorescence intensity (a.u.).
For “TACAATTATGATTTGCCTTCAAATTTGCATTTTCATATTTCGGAGTCACCTAGTGCAG”, the binding signal was 13500 fluorescence intensity (a.u.).
In the case of “AAAGATTGCCGAGTTTAATTGCAATCAATTACGGGAAGATCGGAGTCACCTAGTGCAG”, the binding signal is reported as 52900 fluorescence intensity (a.u.).
“ATAATAATTAATATTTCATTAATTATATGCTAACGAGTTTCGGAGTCACCTAGTGCAG” was tested, and the binding signal was 43400 fluorescence intensity (a.u.).
For “GAAGATTTAATTGCAACAAATTTAATAGTGCAATCGGATCCGGAGTCACCTAGTGCAG”, the binding signal was 40800 fluorescence intensity (a.u.).
“TATTTAATTGCAACGAATACAATAGTTTAATCGGATTATACGGAGTCACCTAGTGCAG” was tested, and the binding signal was 9360 fluorescence intensity (a.u.).
For “ATAATTAAAACTCAATTAATCACACGTTATTATCACATCGCGGAGTCACCTAGTGCAG”, the binding signal was 14200 fluorescence intensity (a.u.).
In the case of “TAGTACTCTCAATTAATTACAAACCACACCATCAAATTCTCGGAGTCACCTAGTGCAG”, the binding signal is reported as 7020 fluorescence intensity (a.u.).
For “TATAATTAATTATTTGCTAGATTTCATTCATATGACAATTCGGAGTCACCTAGTGCAG”, the binding signal was 54600 fluorescence intensity (a.u.).
With “TTAATTGGATTGTTTTGATTCGTTGGAGAAGTTAGGAATACGGAGTCACCTAGTGCAG” the binding signal was 28600 fluorescence intensity (a.u.).
For “TAACTAATTATTAATTGTTTTCCTATCATTTGATTCATTGCGGAGTCACCTAGTGCAG”, the binding signal was 53200 fluorescence intensity (a.u.).
In the case of “GACTTGTAATTTGTAGCAGTGGTAAGAAATAAATCTGACCCGGAGTCACCTAGTGCAG”, the binding signal is reported as 3900 fluorescence intensity (a.u.).
With “ACTATTAATGTGAACTGATATGATACATTTTAGAGCTAGCCGGAGTCACCTAGTGCAG” the binding signal was 6440 fluorescence intensity (a.u.).
“CCATTAGATTAGCACTAATTATCATACTTAGTCATTAGCTCGGAGTCACCTAGTGCAG” was tested, and the binding signal was 59100 fluorescence intensity (a.u.).
With “GATGGTCTATTAGTCCGTGATTAATTAAGTATTAGCTATTCGGAGTCACCTAGTGCAG” the binding signal was 8910 fluorescence intensity (a.u.).
For “TAATAATTTATTATGTGTATGTGTATGGCTAGGATACAGCCGGAGTCACCTAGTGCAG”, the binding signal was 16500 fluorescence intensity (a.u.).
In the case of “ACTCACGCGCAATTAGCTGGTTTTGATGGGTCAGGAGGAACGGAGTCACCTAGTGCAG”, the binding signal is reported as 5020 fluorescence intensity (a.u.).
“CCGTGATTAGCGACATTGCTGTGTGCAACGTTTGTTCCTTCGGAGTCACCTAGTGCAG” was tested, and the binding signal was 37600 fluorescence intensity (a.u.).
In the case of “AGCCTAATTAATCCGTCATTAGCAAATATTTACTGTAGCACGGAGTCACCTAGTGCAG”, the binding signal is reported as 28400 fluorescence intensity (a.u.).
For “CACTATAGTTACAGTGTAATTACATGCAAGTTACAGTGTACGGAGTCACCTAGTGCAG”, the binding signal was 5020 fluorescence intensity (a.u.).
“TTTTGATTGAAGACACACCTATTGTCGCGAATACTGCTAACGGAGTCACCTAGTGCAG” was tested, and the binding signal was 40500 fluorescence intensity (a.u.).
For “CAACTGATTTTATCACGTTCTAAAATATGCCATCATCTTTCGGAGTCACCTAGTGCAG”, the binding signal was 12300 fluorescence intensity (a.u.).
For “GTTTGATGAGTCCGGAATAGCATATAGCACATGGAATTGGCGGAGTCACCTAGTGCAG”, the binding signal was 3510 fluorescence intensity (a.u.).
In the case of “AAGACGGTAATAGACTGTGCGAGTTGAACATGCAACTCTACGGAGTCACCTAGTGCAG”, the binding signal is reported as 7360 fluorescence intensity (a.u.).
For “CAAAATTTGATGAATGGAAGGGTCGAAACTGAGTGATTGCCGGAGTCACCTAGTGCAG”, the binding signal was 23600 fluorescence intensity (a.u.).
In the case of “GATATGATATTGACACATGATATGTAATTATATATAGAGCCGGAGTCACCTAGTGCAG”, the binding signal is reported as 11400 fluorescence intensity (a.u.).
“TCATTAATTAATTAATTACAGTGGTAGATGATGATGTAGTCGGAGTCACCTAGTGCAG” was tested, and the binding signal was 64000 fluorescence intensity (a.u.).
In the case of “AGAATAATTATTTAAGTTAAGGTGTGTCACACCCCAATCCCGGAGTCACCTAGTGCAG”, the binding signal is reported as 25100 fluorescence intensity (a.u.).
“CAGTTTAATTGCTCCTCGGATGGATCTGGTATAGTTCTGCCGGAGTCACCTAGTGCAG” was tested, and the binding signal was 20700 fluorescence intensity (a.u.).
In the case of “CGTTAATCGTTGTGATTGATGTCGGATATGTTTGCCACCACGGAGTCACCTAGTGCAG”, the binding signal is reported as 58600 fluorescence intensity (a.u.).
With “TCCGATTAATGTGGAAATTTCTAGCCTCCACAGCGAACGTCGGAGTCACCTAGTGCAG” the binding signal was 8650 fluorescence intensity (a.u.).
For “TCCTCTCTTAATTAATTATTAGCTCGTGTTAATTGTTAAACGGAGTCACCTAGTGCAG”, the binding signal was 32800 fluorescence intensity (a.u.).
“GGTGGATGAGAATGGATTGAATGAAAACAACAACATATTACGGAGTCACCTAGTGCAG” was tested, and the binding signal was 7970 fluorescence intensity (a.u.).
With “ATCATGGCAAATGATTGAAACTTTGAAGTAACGTTGGTGCCGGAGTCACCTAGTGCAG” the binding signal was 38800 fluorescence intensity (a.u.).
With “ATCTGATTCGTGATTAATTAGTAATTAATTAATCTTTACTCGGAGTCACCTAGTGCAG” the binding signal was 61000 fluorescence intensity (a.u.).
With “ATAGTGATAGGTCTGTCAATGCAGTGAGGTCCTGAAAACCCGGAGTCACCTAGTGCAG” the binding signal was 8210 fluorescence intensity (a.u.).
In the case of “GAATTGATGGAATTTAGGCCGCCAGCAAGCAAAGACCGAGCGGAGTCACCTAGTGCAG”, the binding signal is reported as 13300 fluorescence intensity (a.u.).
In the case of “GTTAACGACCAAAATTGGTAGCATCGACACCTCCCTGGGCCGGAGTCACCTAGTGCAG”, the binding signal is reported as 4240 fluorescence intensity (a.u.).
For “GCTTAATTGAAGGAGCCATGGCAGCTGTCCTCTCCCGCCGCGGAGTCACCTAGTGCAG”, the binding signal was 53200 fluorescence intensity (a.u.).
In the case of “CTGGACTGTCAAATCAAGGAGGATTGCGTACTAATCATGTCGGAGTCACCTAGTGCAG”, the binding signal is reported as 9940 fluorescence intensity (a.u.).
